Source: PubChem BioAssay (National Center for Advancing Translational Sciences (NCATS))
Compounds with a hit are over-represented: about 14% of the library has one in this group of screens.
HCV inhibitor: HCV inhibition; Huh7.5.1 HCVcc-Cre infection, luciferase reporter, 44 h; Potency, µM (top dose mostly 41.8 µM), for the others: top-dose activity change, negative = inhibition, actives largely listed as inhibitors; actives 3.4% (n = 340,000); note: potency is the fitted concentration of half-maximal effect
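Seed cells (1,000/well) for 4 h; treat with compound and infect with HCVcc-Cre, moi about 0.5. Incubate 44 h, then detect luciferase activity.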
HCMV antiviral: human cytomegalovirus inhibition; HFF cells, HCMV-luciferase reporter, 72 h; stronger effect = lower value; activity change, negative = inhibition, % at 57.5 µM; actives 4.5% (n = 410,000); AID 1259415; in the data active = activity change below about -60%; inconclusive = no clear call, values can overlap the other calls; inactive = above about -39%
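Two compound doses tested in HFFs infected with HCMV-luciferase, MOI 1 PFU/cell, 72 h at 37C. Lysate luminescence read with OneGlo; data normalized against buffer-only and 10uM Salinomycin inhibitor controls.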
Lassa entry inh: blocks Lassa virus binding to or entry into cells. actives 1.2% (n = 300,000). Potency, µM (doses to about 37.9 µM), for inactives: top-dose activity change, negative = inhibition, actives largely listed as inhibitors. Lassa virus pseudotype entry inhibition, cell reporter; calls by dose curve; tested in HEK293 cells; note: potency is the fitted concentration of half-maximal effect; nearly all actives have a fitted effect of over 50% in size
MARV entry inh: inhibitors of Marburg virus binding or cell entry. Marburg virus pseudotyped entry inhibition, cell reporter. Potency, µM (top dose mostly 37.8 µM), for inactives: at the highest dose activity change, negative = inhibition, hits mostly inhibitors. actives 1.8% (n = 300,000); calls by dose curve; tested in HEK293 cells; note: potency is the fitted concentration of half-maximal effect
Pf growth 48h: inhibits P. falciparum growth in the first generation, 48 h; actives 5.9% (n = 310,000); AID 504832; P. falciparum luciferase growth in erythrocytes, 48 h; Potency, µM (titrated, usually from 28.7 µM), inactives show at the highest dose activity change, negative = inhibition, usual class: inhibitors; note: potency is the fitted concentration of half-maximal effect
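Growth was read as firefly luciferase luminescence after a 48 h, 37 C, 5% CO2 exposure of compounds to reporter-bearing P. falciparum cultures (0.1% parasitemia, 2% hematocrit final) in Albumax-supplemented RPMI 1640.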
Pf growth 96h: P. falciparum growth inhibition at 96 hours; P. falciparum luciferase reporter growth, 96 h; Potency, µM (doses to about 28.7 µM), for inactives: at the top dose activity change, negative = inhibition, actives largely listed as inhibitors; actives 6.9% (n = 320,000); AID 504834; note: potency is the fitted concentration of half-maximal effect
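Parasite growth measured via integrated firefly luciferase reporter in P. falciparum. Infected erythrocytes at 2% hematocrit, 0.05% parasitemia final were treated 96 hours at 37 C under 5% CO2, and luminescence was read.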
An asterisk follows results filed as active; [ ] = dose if it differs, or a comment. Unless noted, calls come from the whole dose curve; as a rule, active = well fitted inhibition curve with a large enough effect; inconclusive = small, poorly fitted or top-dose-only effect, or another doubt; inactive = no such curve, though single readings can be large or run the other way. % is set by controls: 0 for no effect and ±100 for the full control effect.

How did CC(=O)c1ccc(NC(=S)N2CCN(CCN3C(=O)c4cccc5cccc(c45)C3=O)CC2)cc1 do in these assays?
HCV inhibitor: 14%; HCMV antiviral: -9; Lassa entry inh: 25%; MARV entry inh: 29%; Pf growth 48h: -1%; Pf growth 96h: inconclusive

How did Clc1ccc2nc(C3CCCCC3)c(CC3CCCCC3)n2c1 do in these assays?
HCMV antiviral: -7

What do the screens show for `C=CCOC(=O)C(C(=O)CC)C(NC(=O)OC)c1ccc(F)cc1` (stereo not drawn)?
MARV entry inh: -25%[14.2 µM]

How did O=C(Cc1nc2ccccc2[nH]1)c1ccc(Cl)cc1 do in these assays?
HCV inhibitor: inconclusive; HCMV antiviral: -23; MARV entry inh: 3%[46.1 µM]; Pf growth 48h: 2.3µM*; Pf growth 96h: inconclusive

How did COc1ccc(-n2nc3c(N4CCC(C(=O)NCCc5ccco5)CC4)nnc(C)c3c2C)cc1 do in these assays?
HCV inhibitor: inconclusive; HCMV antiviral: -31; Pf growth 48h: inconclusive; Pf growth 96h: 1%

How did CCc1cccc(C)c1Nc1c(-c2cccs2)nc2ncccn12 do in these assays?
HCMV antiviral: 7; Lassa entry inh: -31%[46.1 µM]; MARV entry inh: -10%[46.1 µM]

What do the screens show for `CCn1cc(Cl)c(C(=O)Nc2ccccc2C(N)=O)n1`?
HCV inhibitor: -2%; HCMV antiviral: 43; Lassa entry inh: 1%[46.1 µM]; MARV entry inh: inconclusive; Pf growth 48h: 83%; Pf growth 96h: 13µM*

How did O=C(N/N=C/C(Cl)=C/c1ccccc1)c1ccccn1 do in these assays?
HCV inhibitor: 8%; HCMV antiviral: 13; Lassa entry inh: inconclusive; MARV entry inh: inconclusive; Pf growth 48h: -45%; Pf growth 96h: inconclusive

What do the screens show for `Cc1ccc(S(=O)(=O)N(CC(=O)c2ccc(Cl)cc2)C(=O)N2CCN(C)CC2)cc1`?
HCV inhibitor: 16%; HCMV antiviral: -13; Lassa entry inh: -4%; MARV entry inh: 5%; Pf growth 48h: 17%; Pf growth 96h: 25%

Results for Cc1ccc(C(=O)/C=C/c2cn(CC(O)CN3CCc4ccccc43)c3ccccc23)cc1 (stereo not drawn) ?
HCMV antiviral: -74*; Lassa entry inh: inconclusive; MARV entry inh: inconclusive

What do the screens show for `CCOc1ccc(-c2ccc(/C=C3/C(=N)N4C=CSC4=NC3=O)o2)c([N+](=O)[O-])c1`?
HCV inhibitor: 11µM*; HCMV antiviral: 18; Lassa entry inh: 1%; MARV entry inh: -18%; Pf growth 48h: 25%; Pf growth 96h: inconclusive

Results for Cc1c(Br)c([N+](=O)[O-])nn1CC(=O)N1CCCc2ccccc21 ?
HCV inhibitor: -3%; HCMV antiviral: 5; Lassa entry inh: 0%; MARV entry inh: 2%; Pf growth 48h: 26%; Pf growth 96h: 2.3µM*

How did O=C(c1ccc(Oc2ccc([N+](=O)[O-])cc2)cc1)N1CCCCCC1 do in these assays?
HCV inhibitor: 25µM*; HCMV antiviral: -25; Lassa entry inh: inconclusive; MARV entry inh: 5.6µM*; Pf growth 48h: 26%; Pf growth 96h: 3%

How did Cc1ccc(-c2csc(Nc3ccccc3)[n+]2CCc2ccccc2)cc1 do in these assays?
HCV inhibitor: -29%; HCMV antiviral: -19; Pf growth 48h: 12µM*; Pf growth 96h: 2.1µM*

Results for COc1ccccc1OCCCCNC(C)(C)C ?
HCV inhibitor: 5%; HCMV antiviral: 2; Lassa entry inh: 1%; MARV entry inh: -21%; Pf growth 48h: 5%; Pf growth 96h: 55%

What do the screens show for `CCC(C)C(=O)Nc1nc(C)c(-c2csc(Nc3cc(OC)ccc3OC)n2)s1` (stereo not drawn)?
HCV inhibitor: inconclusive; HCMV antiviral: -39; Pf growth 48h: 2.3µM*; Pf growth 96h: 9.3µM*

What do the screens show for `CC(C)c1ccc(N2C(=O)CSC23C(=O)N2CCCc4cccc3c42)cc1` (stereo not drawn)?
HCV inhibitor: -6%; HCMV antiviral: -111*; Lassa entry inh: -1%; MARV entry inh: 8%; Pf growth 96h: inconclusive
